A selection: hits, their analogues and other compounds. The true share with any hit is near 4.1%.
DAX1 inh-1: inhibitors of DAX1 repression of SF-1 activated StAR promoter; inhibition, % at 6.8 µM; HEK293T StAR-luciferase reporter, SF-1/DAX-1 repression relief; 1.1% of 370,000 active; AID 652010;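 active = inhibition above the mean over all tested compounds plus 3 SD, cut at about 3.6% in these data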;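 note: 0% = DAX-1 cells with DMSO and 100% = cells lacking DAX-1 with DMSO; higher inhibition means more luminescence from relief of DAX-1 repression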
hcDAF12 agonist: activators of H. contortus DAF-12 nuclear receptor | HEK293 hcDAF-12 lit1-tk-luc reporter, luminescence; 0% DMSO, 100% Δ7-dafachronic acid | activation, % at 6.8 µM | 1.4% of 370,000 active | AID 652067;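 active = activation above the mean of all tested compounds plus 3 SD, cut at about 5.5% in these data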;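 note: 100% = response to 3 µM Δ7-dafachronic acid high control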
hgDAF12 agonist: agonists of H. glycines DAF-12 nuclear receptor; activation, % at 6.8 µM; AID 687014; HEK293 GAL4-hgDAF12 UAS-luciferase reporter, agonist luminescence; normalized to butyrate control; 1.8% of 370,000 active;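 active = activation above a cutoff set at the mean of all screened compounds plus 3 SD, cut at about 10% in these data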;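 note: 0% = DMSO wells and 100% = sodium butyrate wells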
DAX1 inh-2: NR0B1 (DAX1) inhibition. P51843. HEK293 Gal4-DAX1 luciferase reporter, luminescence. inhibition, % at 6.75 µM. 0.99% of 340,000 active;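 active = inhibition above the mean over all tested compounds plus 3 SD, cut at about 4.2% in these data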;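 note: 0% = DAX1-transfected cells with DMSO and 100% = empty-vector control cells with DMSO; inhibition shows as a rise in luminescence from relieved DAX1 repression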
Target sequence (P51843 207-470 limits assumed): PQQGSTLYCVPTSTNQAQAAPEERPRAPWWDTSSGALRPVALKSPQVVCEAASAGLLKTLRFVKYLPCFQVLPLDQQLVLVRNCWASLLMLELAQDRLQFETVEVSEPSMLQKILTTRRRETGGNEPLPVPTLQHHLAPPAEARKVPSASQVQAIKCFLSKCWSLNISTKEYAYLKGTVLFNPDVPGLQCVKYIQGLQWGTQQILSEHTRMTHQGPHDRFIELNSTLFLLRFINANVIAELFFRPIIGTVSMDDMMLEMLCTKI
ssDAF12 agonist: activators of S. stercoralis DAF-12 nuclear receptor; HEK293 ssDAF-12/GRIP1 lit1-tk-luc reporter, luminescence; % of 3 µM dafachronic acid response; activation, % at 6.8 µM; 1% of 370,000 active;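 active = activation above the mean over all tested compounds plus 3 SD, cut at about 0.9% in these data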;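 note: 0% = DMSO-only wells and 100% = 3 µM delta7-dafachronic acid wells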
Numbers without * were called inactive; ! = a repeat was not active.

How did COCCN(C(=O)CSc1nc2ccccc2s1)c1c(N)n(Cc2ccccc2)c(=O)[nH]c1=O do in these assays?
DAX1 inh-1: 0.7; hcDAF12 agonist: 6.5*; hgDAF12 agonist: 0.6; DAX1 inh-2: 3.0; ssDAF12 agonist: 0.4

How did N/C(=N\OC(=O)c1ccc(Cl)cc1)c1cccnc1 do in these assays?
DAX1 inh-1: 2.7; hcDAF12 agonist: 1.1; hgDAF12 agonist: 1.8; DAX1 inh-2: 1.6; ssDAF12 agonist: -0.5

What do the screens show for `CC1(C)CC2CC(C)(CN2C(=O)c2ccc([N+](=O)[O-])cc2[N+](=O)[O-])C1` (stereo unspecified)?
DAX1 inh-1: 0.2; hcDAF12 agonist: -0.9; hgDAF12 agonist: 0.1; DAX1 inh-2: 6.7*; ssDAF12 agonist: -1.4

What do the screens show for `O=C(CSc1nc2ccc(Nc3nc(N4CCOCC4)nc(N4CCOCC4)n3)cc2s1)Nc1ccccc1`?
DAX1 inh-1: -0.5; hcDAF12 agonist: -1.0; hgDAF12 agonist: 1.0; ssDAF12 agonist: -1.8

Results for c1csc(-c2nc(N3CCCCC3)no2)c1 ?
DAX1 inh-1: 1.3; hcDAF12 agonist: 3.3; hgDAF12 agonist: 5.7; DAX1 inh-2: 5.0*; ssDAF12 agonist: -0.2

What do the screens show for `CC(C)(C)c1ccc(-c2cn(C[C@H](Cc3ccccc3)n3c(=O)c4ccccc4n3Cc3ccccc3)nn2)cc1`?
DAX1 inh-1: -0.6; hcDAF12 agonist: 1.5; hgDAF12 agonist: -0.2; ssDAF12 agonist: -1.1

How did O=C(O)c1ccc(N/N=C/C=C/c2ccccc2[N+](=O)[O-])cc1 do in these assays?
DAX1 inh-1: 3.6; hcDAF12 agonist: 4.9; hgDAF12 agonist: 11.9*; DAX1 inh-2: 1.0; ssDAF12 agonist: 3.6*

What do the screens show for `O=C(Nc1cccnc1)c1ccc(N2CCCC2)c([N+](=O)[O-])c1`?
DAX1 inh-1: 0.5; hcDAF12 agonist: 0.8; hgDAF12 agonist: 2.2; DAX1 inh-2: 5.2*; ssDAF12 agonist: -0.8

Results for CCOC(=O)C(=O)N(CC)C1CCS(=O)(=O)C1 (stereo unspecified) ?
DAX1 inh-1: 0.0; hcDAF12 agonist: 4.9; hgDAF12 agonist: -0.6; DAX1 inh-2: 0.1; ssDAF12 agonist: 1.2*

Results for O=c1c(N2CCOCC2)c(N2CCOCC2)c1=O ?
DAX1 inh-1: 0.4; hcDAF12 agonist: -0.8; hgDAF12 agonist: -0.8; DAX1 inh-2: 7.2*; ssDAF12 agonist: -1.5

How did O=c1c2ccccc2n(Cc2ccco2)n1[C@@H](Cc1ccccc1)Cn1cc(C2CCCC2)nn1 do in these assays?
DAX1 inh-1: -0.4; hcDAF12 agonist: -1.4; hgDAF12 agonist: -1.6; ssDAF12 agonist: -0.8

What do the screens show for `O=C(Nc1ccccc1)OCCN1CCCC12CCC(c1ccccc1)CC2` (stereo unspecified)?
hcDAF12 agonist: -0.8; hgDAF12 agonist: 3.5; ssDAF12 agonist: -1.0

What do the screens show for `CC(=O)NS(=O)(=O)c1ccc(NS(=O)(=O)c2ccc3ccccc3c2)cc1`?
DAX1 inh-1: -0.1; hcDAF12 agonist: 0.3; hgDAF12 agonist: -0.5; DAX1 inh-2: 4.7*; ssDAF12 agonist: -1.3

Results for CC(=O)c1ccc(NC(=S)N2CCN(CCO)CC2)cc1 ?
DAX1 inh-1: -0.3; hcDAF12 agonist: -0.7; hgDAF12 agonist: -0.4; DAX1 inh-2: 4.8*; ssDAF12 agonist: -1.0

What do the screens show for `CCc1nc2ccc(C(=O)NCCN3CCNC3=O)cn2c1N(C)CCC(C)C`?
DAX1 inh-1: 0.1; hcDAF12 agonist: -1.6; hgDAF12 agonist: -3.2; ssDAF12 agonist: -1.1

Results for C=CCOC(=O)C1=C(C)NC(SCC(=O)NC(=O)OCC)=C(C#N)C1c1cccnc1 (stereo unspecified) ?
DAX1 inh-1: -0.1; hcDAF12 agonist: -1.7; hgDAF12 agonist: -0.7; DAX1 inh-2: 5.3*!; ssDAF12 agonist: -1.3

How did CC(C)CN1C(=O)N2CCc3ccccc3C2CS1(=O)=O (stereo unspecified) do in these assays?
DAX1 inh-1: 0.8; hcDAF12 agonist: 0.0; hgDAF12 agonist: 2.5; ssDAF12 agonist: -0.7

Results for O=C(c1ccc(Cl)cc1)C1CCN(C(=S)Nc2ccccc2)CC1 ?
DAX1 inh-1: 0.4; hcDAF12 agonist: -1.1; hgDAF12 agonist: 0.9; DAX1 inh-2: 0.1; ssDAF12 agonist: -1.2

What do the screens show for `N#Cc1ccc(-c2nc3c4ccccc4ccn3c2CC2CCCCC2)cc1`?
DAX1 inh-1: -0.8; hcDAF12 agonist: 2.4; hgDAF12 agonist: 6.0; ssDAF12 agonist: -0.2

What do the screens show for `Cc1cccc(NC(=O)CSCC(=O)Nc2ccc(S(=O)(=O)N3CCOCC3)cc2)c1`?
DAX1 inh-1: -1.6; hcDAF12 agonist: 0.0; hgDAF12 agonist: -0.4; DAX1 inh-2: -0.2; ssDAF12 agonist: -1.0

How did COc1ccccc1C(=O)Nc1ccc2[nH]ncc2c1 do in these assays?
DAX1 inh-1: -0.2; hcDAF12 agonist: -0.2; hgDAF12 agonist: 1.1; DAX1 inh-2: 2.3; ssDAF12 agonist: -1.6

What do the screens show for `Cn1c(-c2ccccc2[N+](=O)[O-])[n+](C)c2ccccc21`?
DAX1 inh-1: -0.8; hcDAF12 agonist: 0.4; hgDAF12 agonist: -2.1; DAX1 inh-2: 5.0*; ssDAF12 agonist: -0.5

How did CCCCc1nc2cc(C(=O)NCc3ccccn3)ccc2o1 do in these assays?
DAX1 inh-1: 0.2; hcDAF12 agonist: 0.3; hgDAF12 agonist: 0.2; DAX1 inh-2: 1.2; ssDAF12 agonist: -0.8

How did O=C(NCc1ccccc1)C(c1ccncc1)n1c(=O)c(-c2ccccc2)nc2ccccc21 (stereo unspecified) do in these assays?
DAX1 inh-1: 0.0; hcDAF12 agonist: -0.1; hgDAF12 agonist: 4.0; ssDAF12 agonist: -0.7

What do the screens show for `CSc1ccccc1NC(=O)COC(=O)c1c[nH]c(=O)[nH]c1=O`?
DAX1 inh-1: 0.4; hcDAF12 agonist: -0.3; hgDAF12 agonist: 2.4; DAX1 inh-2: 5.5*; ssDAF12 agonist: -1.3

Results for O=C(c1ccc(Br)s1)N1CCc2ccccc2C1 ?
DAX1 inh-1: 3.9*; hcDAF12 agonist: 2.3; hgDAF12 agonist: 2.3; DAX1 inh-2: 1.9; ssDAF12 agonist: -0.6

What do the screens show for `Cc1cccc(-n2ccc(=O)c(C(=O)Nc3ccc(S(=O)(=O)Nc4onc(C)c4C)cc3)n2)c1`?
DAX1 inh-1: 0.0; hcDAF12 agonist: -1.0; hgDAF12 agonist: 3.0; DAX1 inh-2: 0.0; ssDAF12 agonist: -0.9

How did Nn1c(SCC(=O)NC2CCCC2)nnc1C(F)(F)F do in these assays?
DAX1 inh-1: -1.3; hcDAF12 agonist: -0.8; hgDAF12 agonist: -0.6; DAX1 inh-2: 5.3*; ssDAF12 agonist: -0.3

Results for CC1Cc2ccccc2N1C(=O)c1cc2cccnc2n(C)c1=O (stereo unspecified) ?
DAX1 inh-1: 1.3; hcDAF12 agonist: 5.6*; hgDAF12 agonist: 3.0; DAX1 inh-2: -0.5; ssDAF12 agonist: -0.1

What do the screens show for `COc1ccc2c(c1)c1nnc(SCC(=O)NC3CC3)nc1n2C`?
DAX1 inh-1: -0.1; hcDAF12 agonist: 4.0; hgDAF12 agonist: 0.1; DAX1 inh-2: 0.7; ssDAF12 agonist: 1.7*

Results for CC1CN(C(C)C)C(=S)NC1=O (stereo unspecified) ?
DAX1 inh-1: 3.6*; hcDAF12 agonist: -0.5; hgDAF12 agonist: -0.7; DAX1 inh-2: -0.8; ssDAF12 agonist: -1.1

Bioassay records from PubChem BioAssay.
